The values that follow come from PubChem BioAssay (EPA / NIEHS).

Activity calls are given as the source filed them. The calls were made as follows: active = hit-call score of the fitted dose curve at least 0.9, where 1 is the maximum; inactive = score below 0.9.

Common to all, as to details: mRNA level, 48 h; actives raise or lower the signal
Read-out in one assay: CYP2C8 (gene 1558)
In words: LTEA_HepaRG_CYP2C8: Life Technologies and Expression Analysis (LTEA) Assay for CYP2C8 using HepaRG (AID 2283483). Put shortly:
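CYP2C8 expression measured by TaqMan qRT-PCR and normalized to three housekeeping genes. HepaRG cultures were treated for 48 h with an eight-point half-log series topping at 100 uM, vehicle 0.5% DMSO, duplicates; fitted both directions against DMSO.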

Read-out in the next assay: CYP2C9 (gene 1559)
In words: LTEA_HepaRG_CYP2C9: Life Technologies and Expression Analysis (LTEA) Assay for CYP2C9 using HepaRG (AID 2283484). The method in brief: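 CYP2C9 transcript level, quantified by TaqMan qRT-PCR against three housekeeping genes, was fitted bidirectionally relative to 0.5% DMSO. HepaRG cultures were treated 48 h, in duplicate, at eight half-log concentrations topping at 100 uM.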

Read-out in the next assay: CYP2E1 (gene 1571)
Description: LTEA_HepaRG_CYP2E1: Life Technologies and Expression Analysis (LTEA) Assay for CYP2E1 using HepaRG (AID 2283485). The method in brief:
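Readout is qRT-PCR of CYP2E1 mRNA, normalized to three housekeeping genes and fitted bidirectionally against 0.5% DMSO. HepaRG cells were dosed 48 h at eight concentrations, highest 100 uM with half-log dilutions.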

Read-out in a further assay: CYP4A11 (gene 1579)
In words: LTEA_HepaRG_CYP4A11: Life Technologies and Expression Analysis (LTEA) Assay for CYP4A11 using HepaRG (AID 2283486). The method in brief:
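CYP4A11 transcript levels were quantified by TaqMan qRT-PCR after HepaRG human liver cells were treated for 48 hours with test chemicals (top 100 uM, half-log dilutions, 0.5% DMSO). Gain or loss of signal was fitted relative to DMSO.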

Read-out in assay [1]: Cytochrome P450 3A4 (Homo sapiens) (UniProt P08684)
In words: LTEA_HepaRG_CYP3A4: Life Technologies and Expression Analysis (LTEA) Assay for CYP3A4 using HepaRG (AID 2283487). The method in brief:
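In a human hepatic line (HepaRG), duplicate wells were treated 48 h with up to 100 uM chemical in half-log dilutions. Endpoint: CYP3A4 mRNA induction or loss relative to 0.5% DMSO vehicle, by qRT-PCR.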

Read-out in assay [2]: DNA damage-inducible transcript 3 (DDIT3), DDIT3 (gene 1649)
In words: LTEA_HepaRG_DDIT3: Life Technologies and Expression Analysis (LTEA) Assay for DNA damage-inducible transcript 3 (DDIT3) using HepaRG (AID 2283488). Put shortly:
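Cells are human HepaRG liver cells treated for 48 h with eight half-log concentrations up to 100 uM in 0.5% DMSO. Transcript levels come from qRT-PCR normalized to three housekeeping genes, with activity fitted in both directions relative to vehicle.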

Read-out in assay [3]: Pro-epidermal growth factor (Homo sapiens) (UniProt P01133)
In words: LTEA_HepaRG_EGF: Life Technologies and Expression Analysis (LTEA) Assay for Epidermal growth factor (EGF) using HepaRG (AID 2283489). Put shortly: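 qRT-PCR readout of EGF transcript after 48 h chemical exposure of HepaRG cells; eight concentrations from 100 uM down in half-log steps, duplicate wells, 0.5% DMSO vehicle. Bidirectional curve fitting against DMSO baseline.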

Read-out in assay [4]: Early growth response protein 1 (EGR1) transcription factor, EGR1 (gene 1958)
Description: LTEA_HepaRG_EGR1: Life Technologies and Expression Analysis (LTEA) Assay for Early growth response protein 1 (EGR1) transcription factor using HepaRG (AID 2283490). Put shortly:
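EGR1 transcript levels quantified by qRT-PCR (Fluidigm arrays) against three housekeeping genes after 48 h chemical exposure of HepaRG cells. Eight-point half-log series topping at 100 uM, 0.5% DMSO vehicle, analyzed for gain or loss.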

Read-out in assay [5]: Ezrin (EZR), EZR (gene 7430)
Description: LTEA_HepaRG_EZR: Life Technologies and Expression Analysis (LTEA) Assay for Ezrin (EZR) using HepaRG (AID 2283491). Put shortly:
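Gain or loss of EZR mRNA is scored relative to 0.5% DMSO in human HepaRG cultures treated 48 h with test chemicals in duplicate, eight half-log concentrations from 100 uM.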

Read-out in assay [6]: Cytochrome P450 3A7 (Homo sapiens) (UniProt P24462)
Description: LTEA_HepaRG_CYP3A7: Life Technologies and Expression Analysis (LTEA) Assay for CYP3A7 using HepaRG (AID 2283492). Put shortly: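 CYP3A7 transcript levels were read by TaqMan qRT-PCR on Fluidigm arrays after 48 h chemical exposure of human HepaRG cells, with housekeeping-gene normalisation. Eight half-log concentrations up to 100 uM in 0.5% DMSO were tested in duplicate.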

Read-out in assay [7]: Fatty Acid-Binding Protein 1 (FABP1), FABP1 (gene 2168)
In words: LTEA_HepaRG_FABP1: Life Technologies and Expression Analysis (LTEA) Assay for Fatty Acid-Binding Protein 1 (FABP1) using HepaRG (AID 2283494). Put shortly: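 FABP1 expression by TaqMan qRT-PCR, normalised to three housekeeping genes, in HepaRG cells after 48 h chemical treatment. Eight-point half-log series topping at 100 uM in 0.5% DMSO, duplicates; gain or loss fitted relative to vehicle.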

Read-out in assay [8]: Cytochrome P450 4A22 (Homo sapiens) (UniProt Q5TCH4)
In words: LTEA_HepaRG_CYP4A22: Life Technologies and Expression Analysis (LTEA) Assay for Cytochrome P450 4A22 (CYP4A22) using HepaRG (AID 2283495). Put shortly:
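HepaRG, 48 h post-plating -> serum-free induction medium; dosed 48 h, duplicate, 8 conc. (100 uM top, half-log), 0.5% DMSO. Readout: CYP4A22 mRNA by qRT-PCR, ACTB/GAPDH/POLR2A normalization; gain/loss fit relative to DMSO.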

Read-out in assay [9]: Cytochrome P450 7A1 (Homo sapiens) (UniProt P22680)
Description: LTEA_HepaRG_CYP7A1: Life Technologies and Expression Analysis (LTEA) Assay for Cytochrome P450 7A1 (CYP7A1) using HepaRG (AID 2283496). The method in brief:
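HepaRG, 48 h exposure, 8-pt half-log series from 100 uM, 0.5% DMSO vehicle, duplicates. Readout: TaqMan qRT-PCR mRNA vs three housekeeping genes; bidirectional curve fit against DMSO baseline.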

Read-out in assay [10]: Glutathione S-Transferase (GSTA2), GSTA2 (gene 2939)
In words: LTEA_HepaRG_GSTA2: Life Technologies and Expression Analysis (LTEA) Assay for Glutathione S-Transferase (GSTA2) using HepaRG (AID 2283497). Put shortly: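 GSTA2 transcript levels came from Fluidigm TaqMan qRT-PCR normalized to three housekeeping genes, fitted in both directions against DMSO. HepaRG cultures received chemicals for 48 h in serum-free induction medium (0.5% DMSO), 8 half-log concentrations up to 100 uM, duplicate.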

Read-out in assay [11]: Glutamate-cysteine ligase catalytic (GCLC), GCLC (gene 2729)
In words: LTEA_HepaRG_GCLC: Life Technologies and Expression Analysis (LTEA) Assay for Glutamate-cysteine ligase catalytic (GCLC) using HepaRG (AID 2283498). Put shortly: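 Expression by TaqMan qRT-PCR, normalized to three housekeeping genes (ACTB, GAPDH, POLR2A), with up- or down-regulation fitted against DMSO. HepaRG cells dosed in duplicate for 48 h with 8 half-log concentrations up to 100 uM, vehicle 0.5% DMSO.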

Read-out in assay [12]: Heat shock 70 kDa protein 1 (HSPA1A), gene 3303
In words: LTEA_HepaRG_HSPA1A: Life Technologies and Expression Analysis (LTEA) Assay for Heat shock 70 kDa protein 1 (HSPA1A) using HepaRG (AID 2283502). The method in brief: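 Cells were plated and cultured for 48 h, then switched to serum-free induction medium. Chemicals were added at eight half-log concentrations up to 100 uM for 48 h. RNA was then isolated and HSPA1A measured by qRT-PCR with bidirectional curve fitting against DMSO.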

Read-out in assay [13]: Glutathione S-transferase M3 (GSTM3), GSTM3 (gene 2947)
Description: LTEA_HepaRG_GSTM3: Life Technologies and Expression Analysis (LTEA) Assay for Glutathione S-transferase M3 (GSTM3) using HepaRG (AID 2283501). The method in brief:
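qRT-PCR read-out of GSTM3 transcript, normalized to three housekeeping genes, from human HepaRG cells after 48 h chemical exposure. Eight-point half-log series, top 100 uM, 0.5% DMSO vehicle; gain or loss fitted relative to DMSO baseline.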

Broadly, the AC50 is the concentration giving half of the maximal activity seen.

Sequence of Cytochrome P450 3A4 (Homo sapiens) (P08684 whole entry, looked up): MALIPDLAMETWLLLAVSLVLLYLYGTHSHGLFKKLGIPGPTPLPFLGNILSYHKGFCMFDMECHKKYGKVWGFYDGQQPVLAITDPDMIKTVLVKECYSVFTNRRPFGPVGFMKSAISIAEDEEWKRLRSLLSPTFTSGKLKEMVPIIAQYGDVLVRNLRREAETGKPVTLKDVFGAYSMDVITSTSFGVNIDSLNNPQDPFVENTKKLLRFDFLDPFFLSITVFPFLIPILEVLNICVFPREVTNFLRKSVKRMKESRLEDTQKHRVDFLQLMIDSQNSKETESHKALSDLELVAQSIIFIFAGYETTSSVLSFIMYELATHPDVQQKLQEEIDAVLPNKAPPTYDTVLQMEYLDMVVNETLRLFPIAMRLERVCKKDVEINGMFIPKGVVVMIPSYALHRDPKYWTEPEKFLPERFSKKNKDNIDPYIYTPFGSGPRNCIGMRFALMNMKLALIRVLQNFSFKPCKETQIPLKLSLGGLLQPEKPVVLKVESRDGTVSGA
Sequence of Cytochrome P450 3A7 (Homo sapiens) (P24462 whole entry, looked up): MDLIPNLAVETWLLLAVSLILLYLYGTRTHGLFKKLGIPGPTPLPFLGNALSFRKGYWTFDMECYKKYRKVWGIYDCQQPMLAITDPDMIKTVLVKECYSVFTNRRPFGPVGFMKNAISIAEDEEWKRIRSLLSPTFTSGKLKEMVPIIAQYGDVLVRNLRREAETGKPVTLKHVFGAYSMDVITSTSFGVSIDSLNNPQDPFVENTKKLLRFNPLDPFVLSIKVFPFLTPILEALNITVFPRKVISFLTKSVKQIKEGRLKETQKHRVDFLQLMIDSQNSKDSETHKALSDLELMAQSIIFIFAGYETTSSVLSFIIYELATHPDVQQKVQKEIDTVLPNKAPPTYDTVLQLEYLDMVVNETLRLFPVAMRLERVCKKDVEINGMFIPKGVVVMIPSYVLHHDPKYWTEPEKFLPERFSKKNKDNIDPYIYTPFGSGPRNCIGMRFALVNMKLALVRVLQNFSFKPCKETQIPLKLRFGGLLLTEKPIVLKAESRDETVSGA

Consider `CC[C@H](C)[C@H]1O[C@]2(C=C[C@@H]1C)C[C@@H]1C[C@@H](C/C=C(\C)[C@@H](O[C@H]3C[C@H](OC)[C@@H](O[C@H]4C[C@H](OC)[C@@H](O)[C@H](C)O4)[C@H](C)O3)[C@@H](C)/C=C/C=C3\CO[C@@H]4[C@H](O)C(C)=C[C@@H](C(=O)O1)[C@]34O)O2` (tested in a mixture with another compound), for which the AC50 with CYP2C8 (gene 1558) was 14.1 µM (active); in the assay with CYP2C9 (gene 1559), 7.85 µM (active); with CYP2E1 (gene 1571) it was 8.08 µM (active); with CYP4A11 (gene 1579) it was 7.39 µM (active); in [1], 10 µM (active); in [2], 10.1 µM (active). Further, the concentration at half-maximal activity (AC50) was 48.4 µM (active) in assay [3]; 7.92 µM (active) in assay [5]; 8.68 µM (active) in assay [7]; 10.2 µM (active) in assay [8]; 15 µM (active) in assay [9]; 7.88 µM (active) in assay [10]. Moreover, the figures for the concentration at half-maximal activity (AC50) in assay [11] and in assay [12] were 7.09 µM (active) and 44.2 µM (active), respectively. In addition, the compound was classed as inactive in [4] and in assay [6].

`O=C(O)CCCOc1ccc(Cl)cc1Cl`: the figures for the half-maximal activity concentration (AC50) (with CYP2C8 (gene 1558); with CYP4A11 (gene 1579); in assay [7]) were 14.6 µM (active), 10.1 µM (active) and 10.1 µM (active), respectively. Moreover, the outcome (in the assay with CYP2C9 (gene 1559); in the assay with CYP2E1 (gene 1571); in assay [1]; in assay [2]; in assay [3]; in [4]) was inactive. Further, the outcome in assay [5], in assay [8], in assay [9], in assay [10], in assay [11] and in [12] was inactive.

Turning to `O=C1c2ccccc2C(=O)N1SC(Cl)(Cl)Cl`, the call (with CYP2C8 (gene 1558); with CYP2C9 (gene 1559); with CYP2E1 (gene 1571); in the assay with CYP4A11 (gene 1579); in [1]; in assay [2]) was inactive. Moreover, the call in assay [3], in assay [4], in assay [5], in [6], in [7] and in assay [8] was inactive. The outcome in assay [9], in assay [10], in assay [11] and in assay [12] was inactive.

On to `CC(C)OC(=O)Nc1cccc(Cl)c1`, for which the result (with CYP2C8 (gene 1558); with CYP2C9 (gene 1559); with CYP4A11 (gene 1579); in assay [1]; in assay [2]; in assay [3]) was inactive. For the same compound, the compound was classed as inactive in assay [4], in [5], in [6], in [7], in [8] and in assay [9]. For the same compound, the result in assay [10], in [11], in assay [13] and in [12] was inactive.

On to `CC(C)(C)C(O)/C(=C\c1ccc(Cl)cc1Cl)n1cncn1` (stereo not given), for which the AC50 in the assay with CYP2C8 (gene 1558) was 3.88 µM (active); in the assay with CYP2E1 (gene 1571), 12.9 µM (active); with CYP4A11 (gene 1579), 21.9 µM (active); in assay [1], 84.5 µM (active); in [2] it was 29.4 µM (active); in [4], 33.8 µM (active). Moreover, the AC50 in assay [5] is 86.6 µM (active); in [7], 30.5 µM (active); in assay [8], 21.1 µM (active); in assay [9], 32.6 µM (active); in assay [10], 27.3 µM (active); in assay [11], 81.5 µM (active). The AC50 in [12] was 93.3 µM (active). In addition, the compound was called inactive (in the assay with CYP2C9 (gene 1559); in assay [3]; in assay [6]).

Regarding `O=S1OCC2C(CO1)C1(Cl)C(Cl)=C(Cl)C2(Cl)C1(Cl)Cl` (stereo not given), the half-maximal activity concentration (AC50) was 81.1 µM (active) with CYP2C8 (gene 1558); 82.4 µM (active) with CYP2C9 (gene 1559); 55.7 µM (active) with CYP2E1 (gene 1571); 62.6 µM (active) in the assay with CYP4A11 (gene 1579); 11.7 µM (active) in assay [1]; 80 µM (active) in [2]. Also, the AC50 in assay [6] is 50 µM (active); in assay [7], 43.6 µM (active); in [8], 60.4 µM (active); in assay [9], 40.4 µM (active); in assay [10], 79.7 µM (active). Besides, the call in assay [3], in [4], in assay [5], in assay [11] and in [12] was inactive.
